# Source: PubChem BioAssay
# Giardia kill: Small Molecules that selectively kill Giardia lamblia: qHTS; actives 0.15% (n = 340,000); activity change, % at 7.66 µM, hits read low; AID 540267, 2011; Giardia lamblia trophozoite viability; in the data active means activity change below about -80%; inconclusive means between about -30% and that limit;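 further: parasites exposed to compound for two days anaerobically before the ATP read; on the % scale 0 is the no-effect control and ±100 the full control effect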
#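 Compounds were tested on trophozoites seeded at 100 cells/well and held 48 hrs at 37 deg C anaerobically. An ATP-based luminescent kit measured the remaining live cells.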
# RORg inh: qHTS for inhibitors of ROR gamma transcriptional activity; Potency, µM (series often up to 53.6 µM), for the others: at the highest dose activity change, negative = inhibition, hits mostly inhibitors; Drosophila S2 Gal4-RORgamma UAS-luciferase reporter, 20 h; actives 5.4% (n = 310,000); further: potency means the concentration at half of the fitted maximal effect; on the % scale 0 is the no-effect control and ±100 the full control effect; nearly all actives have a fitted effect of over 60% in size
# Target sequence (P51450 whole entry, looked up, the tested form may be a part): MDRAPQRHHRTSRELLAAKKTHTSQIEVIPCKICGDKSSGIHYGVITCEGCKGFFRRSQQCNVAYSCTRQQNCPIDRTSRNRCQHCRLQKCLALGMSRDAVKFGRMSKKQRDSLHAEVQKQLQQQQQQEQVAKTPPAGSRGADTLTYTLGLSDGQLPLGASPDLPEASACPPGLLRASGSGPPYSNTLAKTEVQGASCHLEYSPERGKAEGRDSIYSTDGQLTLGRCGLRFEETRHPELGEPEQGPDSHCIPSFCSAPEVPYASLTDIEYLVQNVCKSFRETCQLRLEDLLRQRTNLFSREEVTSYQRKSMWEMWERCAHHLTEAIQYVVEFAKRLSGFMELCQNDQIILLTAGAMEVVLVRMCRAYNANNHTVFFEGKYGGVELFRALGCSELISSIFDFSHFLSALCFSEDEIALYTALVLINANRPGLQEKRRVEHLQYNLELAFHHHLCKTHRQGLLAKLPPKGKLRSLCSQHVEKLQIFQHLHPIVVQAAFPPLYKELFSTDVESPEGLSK
#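 Luminescence from a UAS-regulated Photinus luciferase reporter in stably transfected Drosophila Schneider cells is measured; decreased signal marks ROR gamma inhibition. Fusion expression is induced by 700 uM copper sulfate for 20 hr.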
# BRCA1 expr up: qHTS Assay to Identify Small Molecule Activators of BRCA1 Expression; MCF7-BRCA1-FFLuc reporter, luminescence, 48 h; response scale: scaled: vehicle 0%, 10 µM genistein 100%; Potency, µM (top dose mostly 46.1 µM), for inactives: top-dose activation, actives largely listed as activators; actives 1.1% (n = 380,000); further: potency means the concentration at half of the fitted maximal effect; nearly all actives have a fitted effect of over 80% in size
#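 Quantitative HTS in MCF7 cells stably reporting BRCA1 expression via firefly luciferase. Compound treatment lasts 48 h at 37 °C in phenol-red free MEM. Activation is expressed relative to genistein at 10 microM and DMSO.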
# Gal4-VP16 FLuc: VP16 counterscreen qHTS for inhibitors of ROR gamma transcriptional activity; Potency, µM (highest dose often 53.6 µM), inactives show top-dose activity, negative = inhibition, actives largely listed as inhibitors; Drosophila S2 Gal4-VP16 UAS-luciferase, luminescence, 20 h; AID 2546, 2010; actives 3.5% (n = 310,000);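 further: Gal4-VP16 expression switched on by copper sulfate through the metallothionein promoter; potency means the concentration at half of the fitted maximal effect; on the % scale 0 is the no-effect control and ±100 the full control effect; nearly all actives have a fitted effect of over 50% in size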
# ELG1 DNA repair: qHTS screen for small molecules that inhibit ELG1-dependent DNA repair in human embryonic kidney (HEK293T) cells expressing luciferase-tagged ELG1; HEK293T ELG1-luciferase reporter, luminescence, 16 h; DNA damage induced by 5-fluorouridine; Potency, µM (top dose mostly 46.1 µM), for inactives: at the top dose activity change, negative = inhibition, hits mostly inhibitors; actives 2.3% (n = 330,000); AID 504467, 2011; further: potency means the concentration at half of the fitted maximal effect; on the % scale 0 is the no-effect control and ±100 the full control effect; nearly all actives have a fitted effect of over 55% in size
#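 Reporter activity after DNA damage by 5-fluorouridine is monitored. Compound-treated cells incubate 16 hr at 37 °C, then ONE-Glo is added for 30 min before luminescence reading.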
# p53 reactivator: qHTS assay for re-activators of p53 using a Luc reporter | H1299 p53-A138V BP100-luciferase reporter, luminescence, 24 h | Potency, µM (series often up to 92.2 µM), for inactives: top-dose activity change, positive = activation, most hits filed as activators | actives 0.063% (n = 320,000) | AID 504706, 2011; further: potency means the concentration at half of the fitted maximal effect; % of control where 0% means no effect; nearly all actives have a fitted effect of over 45% in size
#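 p53-null H1299 cells stably carrying temperature-sensitive p53-A138V and a BP100-luciferase reporter were pinned with compounds (4-point, 1:5 series) and held 24 hrs at 37 deg C. Luminescence was read 10 min after detection reagent.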
# Starred values were filed as active, the others as inactive; ? = inconclusive; . = no result given; ! = a repeat was not active; [ ] = another dose, or the depositor's remark. In the library only some 7.6% were active in any assay of this set; here they are far more common. Unless noted, the call rests on the fitted dose curve; in most records, active means well fitted curve in the direction sought with a large enough effect; inconclusive means small, poorly fitted or top-dose-only effect, or another doubt; inactive means no such curve, though single readings can be large; an effect the other way counts as inactive or inconclusive.
SMILES,Giardia kill,RORg inh,BRCA1 expr up,Gal4-VP16 FLuc,ELG1 DNA repair,p53 reactivator
C/C(=N/NC(=O)c1ccccn1)c1ccc(O)cc1,-17,-8%,?,-3%,?,11%
CCC1=NN(C(=O)C(=O)NCCc2ccccc2)C(O)(C(F)(F)F)C1 (configuration not stated),6,0.63µM*,9%,1.8µM*,2%,5%
Cc1nc2ccc(NC(=O)CCS(=O)(=O)c3ccccc3)cc2s1,26,-11%,?,?,?,?
CCOC(=O)[C@]12CCC=C1N(Cc1ccco1)C(=O)[C@H](CC(=O)NCc1cccs1)C2,.,.,12%,.,.,.
Cc1cccc(OCCNC(=O)c2cncc(Br)c2)c1,45,2%,20%,-8%,-6%,-10%
CCNC(=S)N(Cc1cc2cc(C)cc(C)c2[nH]c1=O)C1CCCC1,-16,-24%,-28%,-9%,12%,-5%
Cc1cc(NC(=O)CC2CCCC2)n(-c2nc3ccccc3[nH]2)n1,-18,1.8µM*,-48%,3.5µM*,23µM*,3%
CCOc1ccccc1C(=O)OCC(=O)Nc1cccc(S(=O)(=O)N2CCCC2)c1,-7,.,-24%,.,?,-1%
CNC(=O)C1(C)CCN1C(=O)c1ccccc1CCc1ccccc1 (configuration not stated),.,.,0%,.,.,.
O=C(NC(=S)Nc1cc(Cl)ccc1O)c1cccc(Br)c1,?,1.3µM*,-53%,3.5µM*,-17%,24%
CCCN(CC1CC1)C(=S)Nc1ccc(Oc2ccccc2)cc1,4,13µM*,4%,8.9µM*,-9%,7%
Cc1cc(C(=O)Cn2nc(C(=O)O)c3ccccc3c2=O)c(C)n1CCc1ccc(Cl)cc1,14,-2%,-28%,-16%,8.2µM*,0%
CCc1ccc(OCC2c3cc(OC)c(OC)cc3CCN2C(=S)NC)cc1 (configuration not stated),4,11µM*,-81%,6%,?,-7%
Nc1ccc(-c2nc3ccc(C(=O)O)cc3s2)cc1,?,0.56µM*,-88%,0.63µM*,?,-25%
COc1ccc(OC)c(NC(=O)c2nnn(Cc3ccccc3C)c2N)c1,24,-14%,-43%,-21%,11µM*,-20%
CC(C)C[C@H](NC(=O)c1nc[nH]c1C(=O)NCCCCCNC(=O)OC(C)(C)C)C(=O)OCc1ccccc1,9,13µM*,-12%,6.3µM*,0%,2%
Cc1cccc(N2CCN(CC(=O)N(C3CCCC3)C3CCS(=O)(=O)C3)CC2)c1C (configuration not stated),-16,.,-24%,.,-5%,-14%
CC(NC(=O)c1ccc(C(F)(F)F)cc1)C(c1ccccc1)N1CCOCC1 (configuration not stated),-9,40%,22%,-11%,2%,-1%
COc1ccc2nc(Nc3nc(CSc4nc5ccccc5[nH]4)cc(=O)[nH]3)nc(C)c2c1,15,5.6µM*,-75%,5µM*,5.8µM*,40µM*
Cc1cc(N2CCN(c3nc(-c4ccc([N+](=O)[O-])cc4)cs3)CC2)c2ccccc2n1,2,10µM*,-40%,13µM*,-3%,0%
C=CCn1c(SCC(=O)Nc2sc(C)c(C)c2C(=O)OCC)nnc1-c1sc(N)nc1C,-8,21%,-17%,5%,5.8µM*,-8%
COc1cc(OC)cc(-c2n[nH]c(=S)n2-c2ccc3c(c2)OCCO3)c1,-9,0.35µM*,0%,3%,-11%,-3%
CCOCCCNc1ccc(-c2ccccc2)nn1,2,3%,2.8µM*,-11%,?,?
COCCn1c(=S)[nH]c2cc(C(=O)N3CCN(C4CCCCC4)CC3)ccc2c1=O,.,.,-2%,.,.,.
Cc1cccc2nc(COc3ccc4ccccc4c3Br)cn12,?,8.9µM*,3%,?,?,25%
SMILES,Giardia kill,RORg inh,BRCA1 expr up,Gal4-VP16 FLuc,ELG1 DNA repair,p53 reactivator
CCOc1ccc(S(N)(=O)=O)cc1-c1nc2c(C(C)(C)C)nn(C)c2c(=O)[nH]1,-4,14%,-10%,5%,-11%,4%
CCOC(=O)C1=C(C)C(c2ccc(OC)cc2)NC(=S)N1 (configuration not stated),-11,?,-22%,-4%,-2%,-4%
O/N=C/c1ccccc1OCc1ccccc1Cl,-12,-18%,-4%,-5%,?,9%
CCOC(=O)c1[nH]c2ccc(OC)cc2c1NC(=O)CN1CCN(c2ccccn2)CC1,.,18%,.,3%,?,-9%
NNC(=O)c1ccc(Cn2cc(Br)cn2)cc1,-18,-23%,-54%,2%,-22%,-2%
CCOC(=O)C1=C(C)N(C)C(=S)NC1c1ccccc1 (configuration not stated),6,6.3µM*,-44%,8.9µM*,-3%,-2%
C(=N\Nc1ccc2ccccc2n1)/c1ccc2c(c1)OCCO2,-28,2.5µM*,-87%,2µM*,?,-10%
Cc1ccc(Cl)cc1NC1=C/C(=N\S(=O)(=O)c2cccs2)c2ccccc2C1=O,2,-92%,-100%,5µM*,5.2µM*,-15%
O=C(Nc1ccncc1)c1ccc2c(c1)S(=O)(=O)c1ccccc1C2=O,-1,13%,-18%,-7%,9.2µM*,-5%
Cn1c(=O)oc2cc(S(=O)(=O)N3CCCC(C(=O)Nc4ccc(Br)cc4F)C3)ccc21 (configuration not stated),.,.,4%,.,.,.
O=C(CS(=O)(=O)c1ccccc1)Nc1ncc([N+](=O)[O-])s1,?,-3%,-1%,3%,-2%,0%
CCCCOCCCNc1ncnc2c1[nH]c1ccccc12,-16,?,-72%,10µM*,?,-8%
Cc1cc2c3c([nH]c2cc1S(=O)(=O)N1CCC2(CC1)OCCO2)CC(C)(C)CC3=O,9,?,-94%,-21%,21µM*,19%
Cc1cc(C(F)(F)F)nc(SCC(=O)c2cccc([N+](=O)[O-])c2)n1,-5,35%,?,-10%,-4%,-4%
Cc1cc2cc(C)c3nnc(SCC(=O)N4CCCc5ccccc54)n3c2cc1C,.,-11%,.,8%,1%,1%
CC(C)n1ncc2c(C(=O)Nc3cccc(S(=O)(=O)N(C)C)c3)cc(C3CC3)nc21,11,.,-37%,.,21µM*,-16%
COc1ccc(-c2csc(NC(=S)NC(=O)c3ccc(S(=O)(=O)N(C)C)cc3)n2)cc1OC,18,2.8µM*,-46%,?,-13%,-8%
